Double positive events and percent response (vesicle binding) data for 33 compounds are collected here from PubChem BioAssay AID2810 (NMMLSC, 2010).

The whole screen tested about 1,200 compounds, of which about 65 (5%) were called active.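 Rule for the calls: active = at either tested dose, response and 90th-percentile vesicle-stain brightness of CD8 cells under set limits and under 9% cells vesicle-bound; inactive = the rest.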 For the sample, actives were picked, then their nearest neighbours and some compounds at random.

The experiment in a line: modulators of CD8 T cell-vesicle binding, confirmation, cherry-picked primary hits, two concentrations (AID 2810).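 For all read-outs here: lower values mean blocking of vesicle binding.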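 For percent response (vesicle binding): ratio of mean FL2 vesicle stain of CD8+ cells to that row's control.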 Particulars: 2C CD8+ T cell-vesicle binding, flow cytometry; for double positive events: CD8+/vesicle+ events. (In general: A flow cytometer gives signals particle by particle.)
The mark [1] stands for this setting: at 15.4 µM, stronger effect = lower value.

On to `CCOC(=O)c1c(O)c2cc(Cl)ccc2n(CC)c1=O`, for which the double positive events by setting is: (at 7.7 µM) 10.9%; under setting [1], 12%. Moreover, the percent response (vesicle binding) is 102% (inactive) under setting [1] and 127% (response, at 7.7 µM).

As to `CCOC(=O)C1(Cc2cccc(OC)c2)CCN(Cc2ccc3c(c2)OCCO3)CC1`, the double positive events is, setting by setting: (at 7.7 µM) 13%; under setting [1], 17.1%. The percent response (vesicle binding) is, setting by setting: under setting [1], 114% (inactive); (response, at 7.7 µM) 148%.

Regarding `CCCC(=O)N1CCc2cc(OC)c(OC)cc2C1COc1ccccc1OC` (stereo unspecified), the double positive events stood at 21.6% (at 7.7 µM) and 13.8% under setting [1]. Besides, the percent response (vesicle binding) was 128% (inactive) under setting [1] and 276% (response, at 7.7 µM).

As for `COc1cc(CNCc2cccnc2)ccc1OCC(=O)NC1CCCCC1`, the double positive events came to 18.4% (at 7.7 µM) and 5.7% under setting [1]. Moreover, the percent response (vesicle binding) reads like this: under setting [1], 32.6% (active); (response, at 7.7 µM) 303%.

Compound `CCOC(=O)N1CCN(C(=O)c2ccc(N3CCCC3=O)cc2)CC1` returned a double positive events (at 7.7 µM) of 9.7% and a double positive events under setting [1] of 22.5%. The percent response (vesicle binding) was 213% (inactive) under setting [1] and 150% (response, at 7.7 µM).

On to `C=CCn1c(C)cc(-c2csc(NCC)n2)c1C`, for which the double positive events amounted to 11.2% (at 7.7 µM) and 24.9% under setting [1]. Besides, the percent response (vesicle binding) runs as follows: under setting [1], 196% (inactive); (response, at 7.7 µM) 160%.

As to `Cc1ccc(C)c(OC(=O)c2cncc(Br)c2)c1`, the double positive events worked out at 18.1% (at 7.7 µM) and 15.8% under setting [1]. Moreover, the percent response (vesicle binding) by setting is: under setting [1], 147% (inactive); (response, at 7.7 µM) 268%.

`COc1cc2ccccc2cc1C(=O)NC1CCCCC1`: the double positive events came to 11.7% (at 7.7 µM) and 19% under setting [1]. The percent response (vesicle binding) is 121% (inactive) under setting [1] and 368% (response, at 7.7 µM).

Turning to `COc1ccc(CNc2nnnn2C)cc1`, the double positive events runs as follows: (at 7.7 µM) 28.6%; under setting [1], 12.4%. The percent response (vesicle binding) by setting is: under setting [1], 192% (inactive); (response, at 7.7 µM) 376%.

Take `Cc1ccc(CONC(=O)c2cccc([N+](=O)[O-])c2)cc1`: the double positive events is 27.4% (at 7.7 µM) and 16.3% under setting [1]. Besides, the percent response (vesicle binding) runs as follows: under setting [1], 328% (inactive); (response, at 7.7 µM) 576%.

With `Cc1cc(C)c(/C=N/NC(N)=O)c(C)c1/C=N/NC(N)=O`, the double positive events (at 7.7 µM) worked out at 38.1% and the double positive events under setting [1] worked out at 18.6%. The percent response (vesicle binding) under setting [1] is 240% (inactive) and the percent response (vesicle binding) (response, at 7.7 µM) turned out to be 428%.

On to `C=CCN(c1ccc(Br)cc1C(=O)OC)S(C)(=O)=O`, for which the double positive events reads like this: (at 7.7 µM) 29.1%; under setting [1], 2.3%. Moreover, the percent response (vesicle binding) is, setting by setting: under setting [1], 35.1% (active); (response, at 7.7 µM) 465%.

Turning to `C=CCN1C(=O)c2ccc(C(=O)N3CCN(S(=O)(=O)c4cccc(Cl)c4)CC3)cc2C1=O`, the double positive events by setting is: (at 7.7 µM) 12.4%; under setting [1], 26.8%. Further, the percent response (vesicle binding) by setting is: under setting [1], 118% (inactive); (response, at 7.7 µM) 125%.

In the case of `CCCc1nnc(NC(=O)c2ccc(S(=O)(=O)N(C)c3ccccc3OC)cc2)s1`, the double positive events came to 14.9% (at 7.7 µM) and 6% under setting [1]. The percent response (vesicle binding) was 35.7% (active) under setting [1] and 216% (response, at 7.7 µM).

In the case of `CCOC(=O)C1(CC2CCCCO2)CCN(S(=O)(=O)c2ccc(C)s2)CC1` (stereo unspecified), the double positive events came out at 17.8% (at 7.7 µM) and 18.7% under setting [1]. Besides, the percent response (vesicle binding) was 122% (inactive) under setting [1] and 196% (response, at 7.7 µM).

For `CCCCN(C(=O)CCCc1nc2ccccc2s1)c1c(N)n(CC(C)C)c(=O)[nH]c1=O`, the double positive events was 14.2% (at 7.7 µM) and 7.8% under setting [1]. Besides, the percent response (vesicle binding) was 50.8% (inactive) under setting [1] and 386% (response, at 7.7 µM).

In the case of `COc1ccc(C(=O)NNC(=O)CSc2nnnn2C)cc1`, the double positive events is, setting by setting: (at 7.7 µM) 13.8%; under setting [1], 1.8%. In addition, the percent response (vesicle binding) is, setting by setting: under setting [1], 19.1% (active); (response, at 7.7 µM) 160%.

In turn, `Cc1cccc(NS(=O)(=O)c2ccc(Oc3ccccc3)cc2)n1` yielded a double positive events (at 7.7 µM) of 19.3% and a double positive events under setting [1] of 10.1%. For the same compound, the percent response (vesicle binding) runs as follows: under setting [1], 148% (inactive); (response, at 7.7 µM) 86.6%.

As for `Nc1ccccc1C(=O)N/N=C1\C2CN3CCN(C2)CC1(c1ccccc1)C3`, the double positive events is 20% (at 7.7 µM) and 18.6% under setting [1]. Further, the percent response (vesicle binding) under setting [1] is 176% (inactive) and the percent response (vesicle binding) (response, at 7.7 µM) stood at 839%.

As to `CC(=O)c1ccc(-c2csc(N3CCC(C(N)=O)CC3)n2)cc1`, the double positive events by setting is: (at 7.7 µM) 15.1%; under setting [1], 4.6%. Moreover, the percent response (vesicle binding) under setting [1] is 28.3% (active) and the percent response (vesicle binding) (response, at 7.7 µM) came to 132%.

For the compound `CCOc1ccc(CCNC(=O)CCS(=O)(=O)c2ccc(C)cc2)cc1OCC`, the double positive events turned out to be 12.8% (at 7.7 µM) and 11.7% under setting [1]. The percent response (vesicle binding) by setting is: under setting [1], 215% (inactive); (response, at 7.7 µM) 177%.

Compound `COc1ccc(OC)c(NC(=O)c2ccccc2SC)c1` gave a double positive events (at 7.7 µM) of 56.3%. Moreover, under setting [1], the double positive events was 35.3% and the percent response (vesicle binding) is 242% (inactive).

With `COc1ccc(N(CC(=O)O)S(C)(=O)=O)cc1OC`, the double positive events (at 7.7 µM) worked out at 24.1% and the double positive events under setting [1] is 30.5%. Further, the percent response (vesicle binding) reads like this: under setting [1], 229% (inactive); (response, at 7.7 µM) 691%.

Regarding `COc1cc(OC)cc(C(=O)NC(C(=O)Nc2ccc3c(c2)CCC3)C(C)C)c1` (stereo unspecified), the double positive events is 8.9% (at 7.7 µM) and 21% under setting [1]. For the same compound, the percent response (vesicle binding) is 368% (inactive) under setting [1] and 147% (response, at 7.7 µM).

As for `CCn1c(=O)cc(SCC(=O)N(C)Cc2ccccc2)c2ccccc21`, the double positive events by setting is: (at 7.7 µM) 24.8%; under setting [1], 14%. The percent response (vesicle binding) reads like this: under setting [1], 193% (inactive); (response, at 7.7 µM) 224%.

Take `COc1ccc(NC(=O)Nc2c(O)ccc3ccccc23)cc1`: the double positive events is, setting by setting: (at 7.7 µM) 5.2%; under setting [1], 17.7%. The percent response (vesicle binding) is, setting by setting: under setting [1], 132% (inactive); (response, at 7.7 µM) 173%.

For the compound `CCOC(=O)C1CCN(C(=O)c2cccc(S(=O)(=O)NCc3ccccc3)c2)CC1`, the double positive events by setting is: (at 7.7 µM) 16.4%; under setting [1], 18.8%. Moreover, the percent response (vesicle binding) is 420% (inactive) under setting [1] and 128% (response, at 7.7 µM).

For the compound `Cc1cc(F)ccc1S(=O)(=O)N1CCCOC1CNC(=O)C(=O)NC1CCCC1` (stereo unspecified), the double positive events reads like this: (at 7.7 µM) 11.7%; under setting [1], 9.3%. The percent response (vesicle binding) is, setting by setting: under setting [1], 255% (inactive); (response, at 7.7 µM) 451%.

Take `COCCCN1CCc2[nH]c(=S)[nH]c(=O)c2C1`: the double positive events by setting is: (at 7.7 µM) 27.3%; under setting [1], 2%. Besides, the percent response (vesicle binding) runs as follows: under setting [1], 16.7% (active); (response, at 7.7 µM) 272%.

In the case of `Cn1c(SCC(=O)Nc2ccc3cn[nH]c3c2)nnc1-c1cccs1`, the double positive events is 12.5% (at 7.7 µM) and 17.2% under setting [1]. Further, the percent response (vesicle binding) is, setting by setting: under setting [1], 146% (inactive); (response, at 7.7 µM) 160%.

With `C/C(=N\NC(=O)Cn1cc([N+](=O)[O-])cn1)c1ccco1`, the double positive events is, setting by setting: (at 7.7 µM) 23.5%; under setting [1], 26.1%. The percent response (vesicle binding) is 268% (inactive) under setting [1] and 291% (response, at 7.7 µM).

`COc1ccc(/C(O)=C2/C(=O)C(=O)N(Cc3cccnc3)C2c2ccco2)cc1OC` (stereo unspecified): the double positive events by setting is: (at 7.7 µM) 23.3%; under setting [1], 0.8%. Also, the percent response (vesicle binding) was 27% (active) under setting [1] and 360% (response, at 7.7 µM).

Regarding `Cc1cccc(C(=O)OCC(=O)NN2C(=O)NC3(CCC(C)CC3)C2=O)c1O` (stereo unspecified), the double positive events runs as follows: (at 7.7 µM) 19.9%; under setting [1], 5.2%. The percent response (vesicle binding) runs as follows: under setting [1], 35.3% (active); (response, at 7.7 µM) 181%.
